“And” between values parts separate entries of the source, which are not always exact repeats. Equal entries are not always repeated. Inconclusive results are not listed. Some structures have more than one record in an assay (separate samples or runs), and their calls can disagree. The source made the active and inactive calls. Unless noted, calls follow the shape of the full dose curve.
Key:
[1] = qHTS assay to identify small molecule antagonists of the sonic hedgehog signaling (Shh) pathway (AID 1259369); also: nearly all actives have a fitted effect of over 45% in size; also: potency is read from the fitted curve at half-maximal effect
Method in brief: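 NIH/3T3 stable Gli1-Luc clone, 2,000 cells/well, 4hr settle; cpd + conditioned medium 24hr; Luc reagent 30min RT; luminescence.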

[2] = qHTS assay to identify small molecule agonists of the androgen receptor (AR) signaling pathway in the presence of an antagonist - cell viability counter screen (AID 1259379; active = well fitted curve in the direction sought with a large enough effect in the repeat runs; an effect the other way counts as inactive or inconclusive; also: nearly all actives have a fitted effect of over 25% in size; also: potency is read from the fitted curve at half-maximal effect)
Method in brief: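 MDA-kb2 viability measured by CellTiter-Fluor fluorescence in the same wells as the luciferase signal; nilutamide 3.0uM final; 15-point compound titration; 16 hr at 37C.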

[3] = qHTS assay to identify small molecule agonists of the estrogen receptor beta (ER-beta) signaling pathway - cell viability counter screen (AID 1259380; active = well fitted curve in the direction sought with a large enough effect in the repeat runs; an effect the other way counts as inactive or inconclusive; also: nearly all actives have a fitted effect of over 30% in size; also: potency is read from the fitted curve at half-maximal effect)
Method in brief: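 Measured: luminescence from CellTiter-Glo after 30 min at room temperature, added to wells already read for the LiveBLAzer FRET reporter (2 hr substrate); ER-beta-UAS-bla HEK293T cells had 16 hr compound treatment at 37C, 5% CO2.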

[4] = qHTS assay to identify small molecule antagonists of the estrogen receptor beta (ER-beta) signaling pathway - cell viability counter screen (AID 1259382; active = well fitted curve in the direction sought with a large enough effect in the repeat runs; an effect the other way counts as inactive or inconclusive; also: nearly all actives have a fitted effect of over 55% in size; also: potency is read from the fitted curve at half-maximal effect)
Method in brief: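 Readout: luminescence, CellTiter-Glo, same wells as bla assay. System: ER-beta-UAS-bla GripTite HEK293T, 2% charcoal-stripped FBS. Exposure: compounds plus 1nM 17-beta-estradiol, 16 hr, 37C.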

[5] = biological target: Estrogen receptor (Homo sapiens) (UniProt P03372); test: qHTS assay to identify small molecule agonists of the estrogen receptor alpha (ER-alpha) signaling pathway in the presence of an antagonist (AID 1259383); also: nearly all actives have a fitted effect of over 15% in size; also: potency is read from the fitted curve at half-maximal effect; as to activation: top concentration of the series differs between compounds
Method in brief: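 Quantitative HTS confirmation: compounds titrated at 15 concentrations onto estrogen-deprived VM7Luc4E2 cells carrying a four-ERE luciferase construct, with ICI-182,780 present at 10.0nM final. Signal is luminescence after 22hr exposure.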

[6] = qHTS assay to identify small molecule agonists or antagonists of the thyroid stimulating hormone receptor (TSHR) signaling pathway - wild type cell line counter screen (AID 1259384)
Method in brief: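 Wild-type HEK293 cells were plated 18 h at 37 C/5% CO2, pin-dosed with compound plus Ro20-1724 medium, held 30 min at room temperature, then given cAMP-d2 and anti-cAMP-cryptate; fluorescence was read after 1 h. Fifteen concentrations, triplicate.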

[7] = biological target: Thyrotropin receptor (Homo sapiens) (UniProt P16473); test: qHTS assay to identify small molecule antagonists of the thyroid stimulating hormone receptor (TSHR) signaling pathway (AID 1259385); also: nearly all actives have a fitted effect of over 20% in size; also: potency is read from the fitted curve at half-maximal effect
Method in brief: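 TSHR-HEK293 cells were plated and held 18 h at 37C/5% CO2, then given compound plus Ro20-1724 and stimulated with TSH at 1.5 ng/mL final. After 30 min at room temperature, cAMP was detected with cAMP-d2/anti-cAMP-cryptate (1 h) by fluorescence.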

[8] = biological target: Androgen receptor (Homo sapiens) (UniProt P10275); test: qHTS assay to identify small molecule agonists of the androgen receptor (AR) signaling pathway in the presence of an antagonist (AID 1259381); also: nearly all actives have a fitted effect of over 15% in size
Method in brief: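 Luminescent ONE-Glo read, 30min at room temperature, follows 16hr compound exposure (15 concentrations) of MDA-kb2 cells at 37C, 0% CO2, with nilutamide added at 3.0uM final.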

[9] = biological target: Estrogen receptor beta (Homo sapiens) (UniProt Q92731); test: qHTS assay to identify small molecule agonists of the estrogen receptor beta (ER-beta) signaling pathway (AID 1259377; active = well fitted activation curve with a large enough effect in the signal ratio in the repeat runs, not every such curve was filed as active; the % refers to the signal ratio; also: potency is read from the fitted curve at half-maximal effect)
Method in brief: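 Ratiometric beta-lactamase FRET read-out came after 2 h substrate loading at room temperature. It followed 16 h compound treatment at 37C of GripTite HEK293T cells carrying a UAS-bla reporter, plated in 2% charcoal-stripped FBS medium.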

[10] = biological target: Estrogen receptor beta (Homo sapiens) (UniProt Q92731); test: qHTS assay to identify small molecule antagonists of the estrogen receptor beta (ER-beta) signaling pathway (AID 1259378; active = well fitted inhibition curve with a large enough effect in the signal ratio in the repeat runs, not every such curve was filed as active; the % refers to the signal ratio)
Method in brief: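 ER-beta-UAS-bla HEK293T (GripTite) cells in 2% charcoal-stripped FBS medium were preincubated 6 hr at 37C, dosed with compound, then stimulated with 1 nM E2 (final) for 16 hr; beta-lactamase reporter read by B/G FRET fluorescence after 2 hr substrate loading.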

Measured: Potency

Thyrotropin receptor (Homo sapiens), sequence (P16473 whole entry, looked up): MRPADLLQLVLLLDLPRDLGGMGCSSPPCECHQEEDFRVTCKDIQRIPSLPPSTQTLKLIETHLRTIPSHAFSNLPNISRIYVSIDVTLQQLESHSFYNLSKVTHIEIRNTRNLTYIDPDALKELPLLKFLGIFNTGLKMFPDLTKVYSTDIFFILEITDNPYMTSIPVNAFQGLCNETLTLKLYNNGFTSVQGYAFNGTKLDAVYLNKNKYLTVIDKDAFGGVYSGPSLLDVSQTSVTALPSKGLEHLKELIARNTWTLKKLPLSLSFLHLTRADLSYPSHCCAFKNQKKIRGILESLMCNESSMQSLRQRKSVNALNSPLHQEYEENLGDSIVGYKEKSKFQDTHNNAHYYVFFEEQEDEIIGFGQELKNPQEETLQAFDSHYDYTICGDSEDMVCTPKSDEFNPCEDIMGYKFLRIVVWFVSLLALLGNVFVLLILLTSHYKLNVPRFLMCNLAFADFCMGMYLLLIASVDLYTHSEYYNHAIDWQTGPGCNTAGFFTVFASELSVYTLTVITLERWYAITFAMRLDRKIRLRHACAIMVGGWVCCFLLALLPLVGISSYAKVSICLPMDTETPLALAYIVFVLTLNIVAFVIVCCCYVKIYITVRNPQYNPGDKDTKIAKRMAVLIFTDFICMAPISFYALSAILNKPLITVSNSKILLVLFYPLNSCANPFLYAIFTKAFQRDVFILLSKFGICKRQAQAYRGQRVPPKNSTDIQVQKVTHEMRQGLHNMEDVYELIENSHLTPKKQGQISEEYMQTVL
Androgen receptor (Homo sapiens), sequence (P10275 whole entry, looked up): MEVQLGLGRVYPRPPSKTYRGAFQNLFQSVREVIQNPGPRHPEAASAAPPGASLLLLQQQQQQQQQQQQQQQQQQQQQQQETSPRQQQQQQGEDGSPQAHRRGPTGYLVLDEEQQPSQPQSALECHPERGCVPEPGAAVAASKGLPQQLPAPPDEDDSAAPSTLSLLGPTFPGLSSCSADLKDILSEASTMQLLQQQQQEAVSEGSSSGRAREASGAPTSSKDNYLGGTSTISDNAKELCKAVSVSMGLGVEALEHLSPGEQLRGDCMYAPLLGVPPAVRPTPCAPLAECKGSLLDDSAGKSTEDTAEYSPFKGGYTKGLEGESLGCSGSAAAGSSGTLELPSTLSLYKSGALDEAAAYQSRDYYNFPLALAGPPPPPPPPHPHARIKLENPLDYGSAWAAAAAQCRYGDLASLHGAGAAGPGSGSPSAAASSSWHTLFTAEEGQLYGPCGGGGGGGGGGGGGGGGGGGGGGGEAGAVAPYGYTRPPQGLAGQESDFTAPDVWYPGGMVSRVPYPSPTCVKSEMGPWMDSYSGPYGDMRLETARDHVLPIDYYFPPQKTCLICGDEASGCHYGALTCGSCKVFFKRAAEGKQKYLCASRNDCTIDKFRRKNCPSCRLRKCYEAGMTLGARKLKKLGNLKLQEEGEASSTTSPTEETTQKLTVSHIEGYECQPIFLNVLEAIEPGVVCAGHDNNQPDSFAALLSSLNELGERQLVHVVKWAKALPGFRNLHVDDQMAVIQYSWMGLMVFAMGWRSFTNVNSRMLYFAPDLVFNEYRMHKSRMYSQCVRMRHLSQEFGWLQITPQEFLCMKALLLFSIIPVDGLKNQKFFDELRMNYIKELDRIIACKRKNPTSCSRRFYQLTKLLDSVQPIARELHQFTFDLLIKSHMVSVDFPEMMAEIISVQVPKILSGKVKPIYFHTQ
Estrogen receptor (Homo sapiens), sequence (P03372 whole entry, looked up): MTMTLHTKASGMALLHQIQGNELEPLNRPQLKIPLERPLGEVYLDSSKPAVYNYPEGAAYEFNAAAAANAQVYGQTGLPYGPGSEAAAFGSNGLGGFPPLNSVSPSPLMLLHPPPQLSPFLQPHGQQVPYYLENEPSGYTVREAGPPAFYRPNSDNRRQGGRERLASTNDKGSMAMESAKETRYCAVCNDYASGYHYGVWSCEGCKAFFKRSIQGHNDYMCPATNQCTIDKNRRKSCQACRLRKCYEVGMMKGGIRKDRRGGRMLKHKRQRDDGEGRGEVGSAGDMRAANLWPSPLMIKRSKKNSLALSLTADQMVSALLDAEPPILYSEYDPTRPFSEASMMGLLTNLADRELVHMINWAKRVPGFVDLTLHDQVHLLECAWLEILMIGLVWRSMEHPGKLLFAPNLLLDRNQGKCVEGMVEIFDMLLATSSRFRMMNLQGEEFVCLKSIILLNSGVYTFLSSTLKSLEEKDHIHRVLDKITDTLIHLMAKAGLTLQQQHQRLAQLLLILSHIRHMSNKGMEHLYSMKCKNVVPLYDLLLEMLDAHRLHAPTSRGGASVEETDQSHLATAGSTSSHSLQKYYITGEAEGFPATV
Estrogen receptor beta (Homo sapiens), sequence (Q92731 whole entry, looked up): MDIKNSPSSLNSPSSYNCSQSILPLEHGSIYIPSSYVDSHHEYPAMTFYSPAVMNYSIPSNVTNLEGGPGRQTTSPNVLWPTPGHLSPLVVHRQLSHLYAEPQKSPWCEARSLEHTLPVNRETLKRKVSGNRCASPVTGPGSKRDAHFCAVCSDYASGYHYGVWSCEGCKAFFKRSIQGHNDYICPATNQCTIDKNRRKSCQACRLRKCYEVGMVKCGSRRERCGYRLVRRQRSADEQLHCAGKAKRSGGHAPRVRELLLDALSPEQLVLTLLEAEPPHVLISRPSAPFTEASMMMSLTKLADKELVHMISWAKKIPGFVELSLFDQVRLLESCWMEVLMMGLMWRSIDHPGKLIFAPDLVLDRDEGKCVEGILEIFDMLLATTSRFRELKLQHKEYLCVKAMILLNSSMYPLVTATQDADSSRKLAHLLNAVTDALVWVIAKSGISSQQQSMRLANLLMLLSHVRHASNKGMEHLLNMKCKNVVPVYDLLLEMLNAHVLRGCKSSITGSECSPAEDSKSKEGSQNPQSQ

ClC(Cl)=C(Cl)C(Cl)=C(Cl)Cl
not listed: [8] | [9] | [10]
inactive: all other assays above

CNC(=S)S
inactive: [1] | [2] | [4] | [5] | [6] | [7]

CC[n+]1c(-c2ccccc2)c2cc(N)ccc2c2ccc(N)cc21
inactive: [5]
active: [1] 17.1 µM | [2] 24.2 µM and 10.6 µM | [3] 1.53 µM and 1.06 µM

C[C@]12CCC(=O)C=C1CC[C@@H]1[C@@H]2CC[C@@]2(C)[C@H]1CC[C@]2(C)O
inactive: [2] | [3] | [4] | [7]
active: [1] 6.16 µM | [5] 11.3 µM and 10.6 µM

O=C1C(Cl)=C(Cl)C(=O)c2ccccc21
inactive: [5]
active: [1] 1.73 µM | [2] 48.7 µM and 54.5 µM

CCC(=O)Nc1ccc(Cl)c(Cl)c1
inactive: [2] | [8] | [4] | [6] | [7]

COP(=S)(OC)Oc1ccc(S(=O)(=O)N(C)C)cc1
not listed: [3] | [9] | [10]
inactive: all other assays above

CCOP(=S)(OCC)SCSC(C)(C)C
inactive: [1] | [2] | [3] | [5] | [6]

CC(C)(c1ccccc1)c1ccc(O)c(C(C)(C)c2ccccc2)c1
active: [1] 30.4 µM and 13.7 µM
inactive: [5] | [7]

CCCCOCC1CO1 (centres undefined)
inactive: [1] | [2] | [3] | [4] | [5] | [7]

Cl
inactive: [1] | [2] | [3] | [4]

CCOP(=O)(O)OCC (tested in a mixture with another compound)
inactive and 30.4 µM (active): [4]
active: [1] 0.0482 µM
inactive and 48.2 µM (active): [3]
inactive and 27.1 µM (active): [2]

C[N+](C)(C)CC(=O)O
inactive: [1] | [2] | [4] | [5]

Clc1ccc(C(Cl)(Cl)Cl)cc1
inactive: [1] | [2] | [4] | [5] | [6] | [7]

CCC[CH2][Sn]([Cl])([CH2]CCC)[CH2]CCC
inactive: [5] | [6]
active: [1] 0.307 µM | [2] 687 nM and 1.54 µM | [7] 12.2 µM

CC(C)(C#N)N=NC(C)(C)C#N
inactive: [1] | [2] | [3] | [4] | [5] | [7]

O=C1Nc2ccc(Cl)cc2C(c2ccccc2)=NC1O (centres undefined)
inactive: [9] | [10] | [2] | [7]

CCCCC(C#N)(Cn1cncn1)c1ccc(Cl)cc1 (centres undefined)
active: [7] 60.9 µM and 54.5 µM
inactive: [1] | [2] | [5]

O=C(O)c1nn(Cc2ccc(Cl)cc2Cl)c2ccccc12
inactive: [1] | [2] | [8] | [5] | [7]
active: [3] 27.1 µM and 26.6 µM

CCOP(=S)(OCC)SCn1c(=O)oc2cc(Cl)ccc21
inactive: [9] | [2] | [3] | [5]

CCC1(c2ccc(N)cc2)CCC(=O)NC1=O (centres undefined)
inactive: [1] | [2] | [8] | [4] | [5]

O=S(=O)(O)C(F)(F)C(F)(F)C(F)(F)C(F)(F)C(F)(F)C(F)(F)C(F)(F)C(F)(F)F
46.2 µM (active) and inactive: [4]
inactive: [1] | [2] | [6] | [7]
active: [3] 51.9 µM and 48.6 µM

Nc1ccc([N+](=O)[O-])cc1N
active: [1] 2.43 µM | [2] 61.1 µM and 30.6 µM
21.7 µM (active) and inactive: [3]
inactive: [4] | [6]

c1ccc(C2CO2)cc1 (centres undefined)
inactive: [1] | [2] | [3] | [7]

ClCC(Cl)CCl
inactive: [1] | [2] | [3] | [7]

O=NN(c1ccccc1)c1ccccc1
inactive: [1] | [2] | [4] | [5] | [6] | [7]

CC1CC(=O)O1 (centres undefined)
inactive: [1] | [2] | [7]

C[C@]12CC[C@H]3[C@@H](CCC4=CC(=O)CC[C@@H]43)[C@@H]1CC[C@@H]2O
active: [9] 540 nM and 4.22 µM | [5] 1.21 µM and 6.68 µM
inactive: [2] | [4] | [6] | [7]

CC(C)=CC1C(C(=O)OCN2C(=O)C3=C(CCCC3)C2=O)C1(C)C (centres undefined)
inactive: [1] | [2] | [8] | [6] | [7]

CCCCOCCOC(C)=O
not listed: [8] | [9] | [10]
inactive: all other assays above

C[N+](C)(C)C
inactive: [1] | [2] | [3] | [5] | [6] | [7]

CC(C)(c1ccc(OCC2CO2)cc1)c1ccc(OCC2CO2)cc1 (centres undefined)
active: [1] 15.6 µM
inactive: [2] | [8] | [5] | [6] | [7]
43.8 µM (active) and inactive: [4]

C[N+](C)(C)CC(=O)[O-]
inactive: [1] | [2] | [4] | [5]

O=[N+]([O-])c1ccc(Cl)c([N+](=O)[O-])c1
active: [1] 1.1 µM and 6.86 µM | [2] 22 µM and 21.7 µM | [3] 27.7 µM and 27.3 µM | [4] 27.7 µM and 27.3 µM
inactive: [8] | [5] | [6] | [7]

N#CCCCCC#N
inactive: [1] | [2] | [3] | [4] | [6] | [7]

NN=C(N)N
inactive: [1] | [2] | [3]
